12-LOX inh = blocks human arachidonate 12S-lipoxygenase; P18054; purified 12hLO, xylenol orange hydroperoxide absorbance; Potency, µM (highest dose often 108 µM), without a hit: top-dose activity change, negative = inhibition, hits mostly inhibitors; 580,000 tested, 1.1% active; AID 1671190; note: % is set by controls: 0 for no effect and ±100 for the full control effect
Target sequence (P18054 whole entry, looked up): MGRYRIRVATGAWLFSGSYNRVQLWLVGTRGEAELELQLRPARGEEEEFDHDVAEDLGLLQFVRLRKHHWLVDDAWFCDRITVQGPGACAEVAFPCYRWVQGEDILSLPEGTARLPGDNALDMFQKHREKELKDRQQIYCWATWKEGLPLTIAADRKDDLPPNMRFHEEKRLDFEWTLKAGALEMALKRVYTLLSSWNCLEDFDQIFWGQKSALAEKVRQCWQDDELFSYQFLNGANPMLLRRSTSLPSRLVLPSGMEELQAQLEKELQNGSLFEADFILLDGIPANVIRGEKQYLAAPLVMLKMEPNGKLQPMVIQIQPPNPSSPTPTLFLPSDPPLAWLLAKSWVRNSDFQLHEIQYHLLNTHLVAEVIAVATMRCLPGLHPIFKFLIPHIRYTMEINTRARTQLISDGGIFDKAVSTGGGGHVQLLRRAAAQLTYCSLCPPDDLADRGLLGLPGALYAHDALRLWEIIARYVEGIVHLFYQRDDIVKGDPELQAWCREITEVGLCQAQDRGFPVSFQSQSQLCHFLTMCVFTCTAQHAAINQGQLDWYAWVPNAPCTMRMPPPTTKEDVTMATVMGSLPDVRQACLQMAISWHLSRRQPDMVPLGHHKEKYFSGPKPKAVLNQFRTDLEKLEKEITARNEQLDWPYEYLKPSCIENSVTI
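Hydroperoxide product was detected by ferrous iron/xylenol orange as the 573 to 405 nm absorbance ratio. Arachidonic acid at 40 uM (final) was turned over for 30 min at room temperature by 150 nM human 12hLO, pH 7.0 Hepes buffer, after 15 min compound preincubation.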
TGFb inhibitor = blocks TGF-b signaling. HepG2 CAGA-GFP TGF-b/SMAD3 reporter, GFP fluorescence, 18 h; TGF-beta stimulated, 500 pg/mL final. Potency, µM (series often up to 46.1 µM), for inactives: top-dose activity, negative = inhibition, usual class: inhibitors. 410,000 tested, 1.2% active. AID 588855; note: % is set by controls: 0 for no effect and ±100 for the full control effect; nearly all actives have a fitted effect of over 65% in size
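Inhibition was scored as loss of TGF-beta-induced (500 pg/mL final, 18 hours, 37 degrees C) GFP in HEPG2 cells carrying a CAGA-GFP reporter, in DMEM with 1% FBS. Well GFP was summed per cell; Activity was normalised to unstimulated and stimulated DMSO wells, then concentration-response fitting.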
ATXN2 expr inh = inhibitors of ATXN2 expression; 360,000 tested, 0.72% active; Potency, µM (top dose mostly 57 µM), inactives show at the top dose activity change, negative = inhibition, usual class: inhibitors; HEK-293 ATXN2-luciferase reporter, luminescence, 24 h; note: % is set by controls: 0 for no effect and ±100 for the full control effect; nearly all actives have a fitted effect of over 55% in size
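qHTS (up to 57 uM final) was run with 24 h compound exposure of reporter cells at 37 °C. Each well was multiplexed: SteadyGlo luminescence measured ATXN2-luciferase expression after a fluorogenic Gly-Phe-AFC viability readout (25 uM final).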
HepG2 tox-1 = kills HepG2 cells in TGF-b inhibitor counter-screen | HepG2 CAGA-GFP viability, ATP luminescence, 18 h | Potency, µM (titrated, usually from 46.1 µM), for inactives: at the highest dose activity change, negative = cytotoxicity, actives largely listed as cytotoxic | AID 588856 | 410,000 tested, 0.76% active
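HepG2 CAGA-GFP cells (1000/well, DMEM with 1% FBS) received compound, then TGF-beta at 500 pg/mL final, and were incubated 18 hours at 37 degrees C. Viability was read by CellTiter-Glo luminescence. Media-only wells were set as complete cell-killing and DMSO as no toxicity.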
ATXN viability = reduces viability in counter-screen for ATXN expression inhibitors; S2 cells (HEK-293 line with an ATXN2-luciferase reporter) viability, CellTiter-Fluor protease fluorescence, 24 h; Potency, µM (doses to about 56.7 µM), usual class: cytotoxic; 400,000 tested, 0.49% active; AID 651635; note: nearly all actives have a fitted effect of over 40% in size
TGFb confirm = TGF-b pathway inhibition, cherry-pick retest; HepG2 CAGA-GFP TGF-b reporter, GFP fluorescence, 18 h; cells stimulated with TGF-beta, 500 pg/mL; 1,600 tested, 63% active; Potency, µM (highest dose often 46.1 µM), for inactives: top-dose activity, negative = inhibition, usual class: inhibitors; shares compounds with TGFb inhibitor; note: % is set by controls: 0 for no effect and ±100 for the full control effect; nearly all actives have a fitted effect of over 65% in size
HepG2 tox-2 = counter-screen for TGF-b inhibitors: cytotoxicity in HepG2 cells; Potency, µM (series often up to 46.1 µM), inactives show at the top dose activity, negative = cytotoxicity, most hits filed as inhibitors; shares compounds with TGFb inhibitor; HepG2 CAGA-GFP viability, ATP luminescence, 18 h; cells stimulated with TGF-beta, 500 pg/mL; 1,600 tested, 27% active; note: % is set by controls: 0 for no effect and ±100 for the full control effect; nearly all actives have a fitted effect of over 70% in size
CCL64 TGFb inh = blocks TGF-b signaling in CCL64 reporter cells | 1,600 tested, 41% active | AID 720536 | Potency, µM (series often up to 46.1 µM), without a hit: at the top dose activity, negative = inhibition, hits mostly inhibitors | shares compounds with TGFb inhibitor | CCL64 CAGA-GFP reporter, TGF-b stimulated, GFP fluorescence, 18 h; note: nearly all actives have a fitted effect of over 65% in size
COP TGFb inh = validation of TGF-b inhibitors in HepG2 COP promoter reporter | shares compounds with TGFb inhibitor | HepG2 COP-GFP TGF-b reporter, GFP fluorescence, 18 h; cells stimulated by added recombinant TGF-beta | Potency, µM (doses to about 46.1 µM), without a hit: at the highest dose activity, negative = inhibition, actives largely listed as inhibitors | 1,600 tested, 3% active | AID 720537; note: nearly all actives have a fitted effect of over 70% in size
Active calls of the source: *; i = inactive; ? = inconclusive; . = not tested or not shown; [ ] = another dose, or the depositor's remark. The list is not random: actives were taken first. Their share in the collection is about 2.7%. Calls come from the whole dose curve; as a rule, active = well fitted curve in the direction sought with a large enough effect; inconclusive = small, poorly fitted or top-dose-only effect, or another doubt; inactive = no such curve, though single readings can be large; an effect the other way counts as inactive or inconclusive. Potency is the fitted concentration of half-maximal effect.

SMILES	12-LOX inh	TGFb inhibitor	ATXN2 expr inh	HepG2 tox-1	ATXN viability	TGFb confirm	HepG2 tox-2	CCL64 TGFb inh	COP TGFb inh
Cc1ccc(N2CCN(C(=O)c3cc(C(=O)c4ccccc4C)c[nH]3)CC2)c(C)c1	-13.3%	17.8µM*	-30.3%	-29.2%	?	6.51µM*	-25.5%	?	34.2%
CCO[C@@H]1OC(C(=O)NCc2ccccc2)=C[C@H](c2ccc(Br)cc2)[C@H]1CCCO	?	?	?	-2.7%	?	?	-12.3%	?	7.1%
CCN1c2cc(C(=O)Nc3ccc(OC(F)(F)F)cc3)ccc2C(=O)N2CCCCCC21 (centres undefined)	22.0%	.	.	.	.	.	.	.	.
Cc1ccc(C(=O)CSc2cc(C)nc(SCC(=O)c3ccccc3)n2)cc1	0.0%	?	-12.3%	-9.6%	?	?	-15.2%	-2.8%	10.0%
O=C(COc1ccc(Cl)cc1Cl)NCCSc1ccc(Cl)cc1	-4.2%	15.8µM*	-21.0%	-17.5%	i	?	?	?	64.0%
CCC(CO)(CO)NC(=O)c1nc(-c2cccc3[nH]ccc23)no1	2.2%	.	.	.	.	.	.	.	.
Cc1ccc(C)c(NC(=O)CSc2ncnc3ccccc23)c1	-56.4%	.	.	.	.	.	.	.	.
CC1CCN(C(=O)c2[nH]cnc2C(=O)NCc2ccc(CNC(=O)OC(C)(C)C)cc2)CC1	6.5%	?	-3.7%	-7.5%	i	?	6.1%	0.3%	-5.8%
CC1CCN(C(=O)c2[nH]cnc2C(=O)NCc2ccccc2)CC1	3.4%	?	10.7%	3.0%	i	-7.2%	3.8%	1.0%	-2.0%
O=C1[C@@H](Oc2ccccc2)[C@@H](c2cnc3ccccc3c2)N1c1ccccc1	14.9%	11.2µM*	-28.9%	-22.0%	?	20.6µM*	-7.8%	16.4µM*	-7.8%
O=C(Nc1ccc(C(F)(F)F)cc1)N1CCN(c2ccnc3cc(Cl)ccc23)CC1	97.7%	11.2µM*	?	18.7%	?	23.1µM*	?	?	73.1%
COc1ccc(NC(=O)c2cccc([N+](=O)[O-])c2)cc1	-1.5%	-5.8%	-4.0%[11.3 µM]	0.0%	i	.	.	.	.
COc1ccc(Cl)cc1C(=O)N1CCC2(CC1)CC(=O)c1ccccc1O2	?	-3.8%	-8.2%	-4.4%	i	.	.	.	.
Cc1onc(-c2ccccc2Cl)c1C(=O)Nc1cccc(-c2cn3cccnc3n2)c1	.	?	-10.2%	0.0%	i	?	7.9%	-28.8%	0.9%
CCN(CC)C(=O)[C@H]1C[C@H](CC(=O)NCc2cccc(C(F)(F)F)c2)C(=O)N2CCc3c([nH]c4ccc(Cl)cc34)[C@]12C	?	10µM*	?	12.6µM*	?	?	?	25.9µM*	45.0%
COc1ccc(/C=C/c2sc3ccccc3[n+]2CCCCI)cc1OC	.	1.6%	.	-7.2%	.	.	.	.	.
CCOC(=O)N1CCN(C(=O)CCC(=O)c2ccc(OCC)cc2)CC1	4.2%	2.6%	2.6%	-6.1%	i	.	.	.	.
Cc1cc(/C=N/NC(N)=S)c(C)n1-c1ccc(Br)cc1	?	12.6µM*	-17.9%	-20.1%	?	10.3µM*	?	?	34.4%
COc1ccc(CNC(=O)c2nc(S(=O)(=O)Cc3ccccc3)ncc2Cl)cc1	-8.1%	6.31µM*	.	12.6µM*	17.8µM*	3.66µM*	16.4µM*	2.31µM*	?
COc1cccc(-c2nc(N3CCCCC3)c3ccccc3n2)c1O	10.2%	11.2µM*	2.8%	11.9%	i	18.4µM*	?	?	77.5%
Cc1cccc(N2CCN(C(=O)C3COc4ccccc4O3)CC2)c1C (centres undefined)	-1.2%	11.2µM*	.	-37.0%	i	16.4µM*	-16.1%	?	-3.2%
Cc1ccc(CS(=O)(=O)c2ncc(Cl)c(C(=O)Nc3ccc(OC(F)F)cc3)n2)cc1	15.3%	10µM*	?	17.8µM*	?	8.2µM*	16.4µM*	3.26µM*	?
CCCN(Cc1ccccc1)C(=O)NCCC(=O)OCC	-0.5%	.	.	.	.	.	.	.	.
CC(NC(=O)CCc1c[nH]c2ccccc12)c1ccco1 (centres undefined)	-52.7%	.	.	.	.	.	.	.	.
Cc1cc(C)c2c(=O)cc(C(=O)Nc3ccc(Cl)cc3)oc2c1	18.3%	.	.	.	.	.	.	.	.
COCCn1cnc2c1c(=O)n(CC(=O)Nc1ccccc1OC(F)F)c(=O)n2Cc1ccccc1	80.0%	.	.	.	.	.	.	.	.
CCCOc1ccc(C(=O)CCN2CCN(C(=O)OCC)CC2)cc1	-21.1%	15.8µM*	?	-44.6%	?	8.2µM*	20.6µM*	18.4µM*	23.1µM*
COc1cc(CCC(=O)N(CC#N)C2CC2)cc(OC)c1	-6.3%	.	.	.	.	.	.	.	.
COc1ccccc1N1C(=O)c2cccnc2C1=O	0.0%	1.6%	.	2.8%	i	.	.	.	.
